Values without a mark were called inactive. Records with an inconclusive call do not appear. A call without a number means that no potency is given here. Activity calls are given as the source filed them. Calls follow the shape of the dose curve; as a rule, active = well fitted curve in the direction sought with a large enough effect in the repeat runs; inconclusive = weak or mixed curves; inactive = no such curve, though single readings can be large; an effect the other way counts as inactive or inconclusive.
Columns and labels:
[1] = A CellTox Green Cytotoxicity Assay to monitor cytotoxicity in HEK293 cells - 32 hour (AID 1224881); also: nearly all actives have a fitted effect of over 40% in size
In short: (§1)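 Homogeneous no-lysis format: HEK293 cell suspension mixed with CellTox Green reagent, seeded, incubated 5 h at 37 C/5% CO2, then dosed by pintool with compound in DMSO.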

[2] = A CellTox Green Cytotoxicity Assay to monitor cytotoxicity in HepG2 cells - 0 hour (AID 1224882); also: nearly all actives have a fitted effect of over 35% in size
In short: (§2)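 Fluorescent DNA-binding dye, 600 HepG2 cells/well, 5 h preincubation then compound in DMSO; same plates read at 0–40 h, 37 C.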

[3] = A CellTox Green Cytotoxicity Assay to monitor cytotoxicity in HepG2 cells - 32 hour (AID 1224883); also: nearly all actives have a fitted effect of over 50% in size
In short: as §2

[4] = A CellTox Green Cytotoxicity Assay to monitor cytotoxicity in HEK293 cells - 8 hour (AID 1224884); also: nearly all actives have a fitted effect of over 35% in size
In short: as §1

[5] = qHTS RealTime-Glo MT Cell Viability Assay in HepG2 cells - 16 hour (AID 1224885); also: nearly all actives have a fitted effect of over 50% in size
In short: (§3)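 Tox21 10K library screened in qHTS format on HepG2 cells carrying RealTime-Glo reagents. Compounds were added after a 5 h preincubation, and the luminescent signal from continuous culture was measured repeatedly during 40 h treatment.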

[6] = qHTS RealTime-Glo MT Cell Viability Assay in HEK293 cells - 24 hour (AID 1224886); also: nearly all actives have a fitted effect of over 50% in size
In short: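 Luminescence generated by NanoLuc from substrate produced by living HEK293 cells served as the viability signal. Each value reflects the reading at its stated time point during continuous 40 h compound exposure at 37 C.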

[7] = qHTS RealTime-Glo MT Cell Viability Assay in HEK293 cells - 8 hour (AID 1224887); also: nearly all actives have a fitted effect of over 50% in size
In short: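 Measured as luminescence from the same continuously cultured HEK293 wells at successive time points (0, 8, 16, 24, 32, 40 h) after compound addition. Reagent present from seeding; dosing at 5 h; incubation 37 C.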

[8] = A CellTox Green Cytotoxicity Assay to monitor cytotoxicity in HEK293 cells - 16 hour (AID 1224888); also: nearly all actives have a fitted effect of over 35% in size
In short: as §1

[9] = qHTS RealTime-Glo MT Cell Viability Assay in HepG2 cells - 0 hour (AID 1224889); also: nearly all actives have a fitted effect of over 50% in size
In short: as §3

[10] = A CellTox Green Cytotoxicity Assay to monitor cytotoxicity in HepG2 cells - 8 hour (AID 1224890); also: nearly all actives have a fitted effect of over 45% in size
In short: as §2
Potency is read from the fitted curve at half-maximal effect.

| SMILES | Potency [1] | Potency [2] | Potency [3] | Potency [4] | Potency [5] | Potency [6] | Potency [7] | Potency [8] | Potency [9] | Potency [10] |
| --- | --- | --- | --- | --- | --- | --- | --- | --- | --- | --- |
| C=CC(=O)OCCn1c(=O)n(CCOC(=O)C=C)c(=O)n(CCOC(=O)C=C)c1=O | 34.7 µM (active) | inactive | 43.6 µM (active) | inactive | 15.5 µM (active) | 11 µM (active) | inactive | inactive | inactive |  |
| COc1cc(/C=C/C(=O)O[C@H]2CC[C@]34C[C@]35CC[C@]3(C)[C@@H]([C@H](C)CCC=C(C)C)CC[C@@]3(C)[C@@H]5CC[C@H]4C2(C)C)ccc1O | inactive | inactive | inactive | inactive | inactive | inactive | inactive | inactive | inactive |  |
| Cc1onc(-c2ccccc2Cl)c1C(=O)N[C@@H]1C(=O)N2[C@@H]1SC(C)(C)[C@@H]2C(=O)O | inactive | inactive | inactive | inactive | inactive | inactive | inactive | inactive | inactive | inactive |
| Clc1ccc(C(Cn2ccnc2)OCc2ccc(Sc3ccccc3)cc2)c(Cl)c1 (stereo unspecified) | inactive | inactive | inactive | inactive | inactive | inactive | inactive | inactive | inactive | inactive |
| Oc1cccc2cc3cccc(O)c3c(O)c12 | inactive | inactive | inactive | inactive | inactive | inactive | inactive | inactive | inactive | inactive |
| CCC(N)(CO)CO | inactive | inactive | inactive | inactive | inactive | inactive | inactive | inactive |  |  |
| C[C@]12CCC(=O)C=C1CC[C@@H]1[C@@H]2[C@@H](O)C[C@@]2(C)[C@H]1CC[C@]2(O)C(=O)COC(=O)CCC(=O)O | inactive | inactive | inactive | inactive | inactive | inactive | inactive | inactive | 3.38 µM (active) |  |
| CCCCCCCCn1sc(Cl)c(Cl)c1=O | 1.23 µM (active) | inactive | 12.3 µM (active) | 2.45 µM (active) | 4.9 µM (active) | 3.89 µM (active) | 3.47 µM (active) | 1.95 µM (active) |  |  |
| CCCCN(CCCC)C(=O)N(CCCC)CCCC | inactive | inactive | inactive | inactive | inactive | inactive | inactive | inactive |  |  |
| N=C1N=C(N)c2cc3ccccc3cc21 | 54.9 µM (active) | inactive | 33.4 µM (active) | 54.9 µM (active) | 38.9 µM (active) | 24.5 µM (active) | 43.6 µM (active) | 54.9 µM (active) | inactive |  |
| CC[C@@]1(O)C(=O)OCc2c1cc1n(c2=O)Cc2cc3c(CN(C)C)c(O)ccc3nc2-1 | 23.9 µM (active) | 23.9 µM (active) | 8.49 µM (active) | 26.8 µM (active) | inactive | 0.0849 µM (active) | inactive | 26.8 µM (active) | inactive | 23.9 µM (active) |
| CO[Si](CCCNc1ccccc1)(OC)OC | inactive | inactive | inactive | inactive | inactive | inactive | inactive | inactive | inactive | inactive |
| CNCc1cc(F)ccc1Oc1ccc(Cl)c(Cl)c1 | 49 µM (active) | inactive | 49 µM (active) | inactive | 49 µM (active) | 38.9 µM (active) |  |  |  |  |
| O=C(O)c1c(Cl)cccc1Cl | inactive | inactive | inactive | inactive | inactive | inactive | inactive | inactive | inactive |  |
| CCCCCCCCCCCCCCCC[N+](C)(C)CCN(Cc1ccc(OC)cc1)c1ncccn1 | 9.52 µM (active) | inactive | 6.74 µM (active) | 19 µM (active) | 8.49 µM (active) | 1.07 µM (active) | 2.13 µM (active) | 19 µM (active) | inactive | 19 µM (active) |
| CNC(=O)c1ccccc1 | inactive | inactive | inactive | inactive | inactive | inactive | inactive | inactive | inactive | inactive |
| Nc1cc(C(F)(F)F)ccc1S | inactive | inactive | inactive | inactive | inactive | inactive | inactive | inactive | inactive | inactive |
| O=c1c(-c2ccccc2)c1-c1ccccc1 | 5.35 µM (active) | inactive | 9.52 µM (active) | inactive | 19 µM (active) | 13.4 µM (active) |  | inactive | inactive |  |
| CCN(C(=O)c1cc(C)cc(OC[C@H](C)Nc2ccncc2)c1)C(C)C | inactive | inactive | inactive | inactive | inactive | inactive | inactive | inactive | inactive | inactive |
| CC(=O)OCC(C)OC(C)=O (stereo unspecified) | inactive | inactive | inactive | inactive | inactive | inactive |  | inactive |  | inactive |

Reference: PubChem BioAssay (Tox21)
